Experiment: inhibition of PAO1 biofilm formation – strain PAO1, LB-PBS medium, absorbance 600 nm, primary screen (AID 1176); further: test concentration not given here
Conditions: P. aeruginosa PAO1 growth/biofilm, A600, 12 h; higher = more signal; call rule not given here

z-score, inactive:
CC(C)OC(=O)C=C1C[C@@H](c2ccc(C#N)cc2)O[C@@H](c2ccc(C#N)cc2)O1 -0.281, CO[C@@H]1COC(=O)CC=C[C@@H](C)COC(=O)[C@H](COCc2ccccc2)NC(=O)CC=C[C@H]1C -0.969, CO[C@@H]1COC(=O)CC=C[C@@H](C)[C@@H]2C=C[C@H](O)[C@@H](COC(=O)CCC[C@H]1C)O2 -0.95, O=C1[C@H]2[C@H]3[C@H](O)[C@H](O)CC(=NO[C@@H]4O[C@H](CO)[C@@H](O)[C@H](O)[C@H]4O)[C@H]3CC[C@H]2C(=O)N1Cc1ccc2c(c1)OCO2 -0.249, C=CC[C@@H]1C=C[C@H](ON=Cc2ccc(C(=O)N3[C@H](c4ccc(C)cc4)[C@@H](C)CC[C@H]3C(=O)OC)cc2)[C@@H](CO)O1 0.547, COCCOC(=O)N1C(=O)[C@@]2(c3cc(C#Cc4ccc(OC)cc4)ccc31)[C@H](c1ccc(O)cc1)N1[C@H](c3ccccc3)[C@H](c3ccccc3)OC(=O)[C@H]1[C@@H]2C(N)=O 0.898, CC(C)(C)N1CC=CC23O[C@@H]4C=CCCOC(=O)C4[C@H]2C(=O)N(CCCCCO)[C@@H]3C1=O (stereo partly specified) -0.36, COCCOC(=O)N1C(=O)[C@@]2(c3cc(C#Cc4ccc(OC)cc4)ccc31)[C@H](C(=O)N1CCN(c3ncccn3)CC1)[C@H]1C(=O)O[C@H](c3ccccc3)[C@H](c3ccccc3)N1[C@@H]2c1ccc(OCCO)cc1 3.21, COC(=O)[C@@H]1CC[C@H](C)[C@@H](c2ccc(C)cc2)N1C(=O)c1ccc(C=NOC(C)CN2CCCCc3nc(C)c(C)cc32)cc1 (stereo partly specified) 0.642, CC(C)CON=C1[C@H]2CCn3c(=O)n(-c4ccccc4)c(=O)n3[C@H]2[C@H](O)[C@@H]2O[C@H]12 -0.225, COCC(=C=CC[C@@H](O)c1ccccc1OCCO)CCO 0.0356, O=C1O[C@@H](c2ccccc2)[C@@H](c2ccccc2)N2[C@@H](c3ccc(OCCO)cc3)[C@]3(C(=O)Nc4ccc(C#CCCO)cc43)[C@@H](C(=O)N3CCCCCCC3)[C@H]12 1.72, C#C[C@@H]1Oc2ccccc2S(=O)(=O)N2CCC[C@H]12 0.0359, CCCC[C@H]1OB(O)C[C@H]2C1=C(C)C[C@H]1C(=O)N(C)C(=O)[C@H]12 0.4, O=C1[C@H]2[C@H]3[C@H](O)[C@H](O)CC(=NOC[C@@H](O)COCc4ccco4)[C@H]3CC[C@H]2C(=O)N1c1cccc(Oc2ccccc2)c1 0.741, CC(C)[C@H](NC(=O)OC(C)(C)C)[C@@H](O)CC(=O)OC(C)(C)C -0.506, CO[C@H]1COC(=O)CC=C[C@H](C)[C@@H](NS(=O)(=O)c2ccc(C)cc2)COC(=O)CC=C[C@@H]1C -0.573, CCOC(=O)CCN1C(=O)[C@H]2[C@H]3[C@H](O)[C@H](O)CC(=O)[C@H]3CC[C@H]2C1=O 0.0122, NC(=O)NCC#Cc1ccc2c(c1)[C@]1(C(=O)N2)[C@H](c2ccc(O)cc2)N2[C@H](c3ccccc3)[C@H](c3ccccc3)OC(=O)[C@H]2[C@@H]1C(=O)N1CCCCCCC1 1.1, CCOC(=O)C[C@H]1[C@H](OC(=O)c2ccc(C(=O)c3ccccc3)cc2)[C@@H](NC(=O)c2ccc(-c3ccccc3)cc2)c2cc(OCCCO)ccc2N1C(=O)c1ccc2ccccc2n1 -0.0998, O=C1[C@H]2[C@H]3[C@H](O)[C@H](O)CC(=NO[C@@H]4O[C@H](CO)[C@@H](O)[C@H](O)[C@H]4O)[C@@H]3CC[C@H]2C(=O)N1Cc1ccccc1 0.565, CC(C)(C)N1C(=O)[C@H]2[C@H]3[C@H](O)[C@H](O)CC(=NOCc4ccccc4)[C@@H]3CC[C@H]2C1=O 0.246, C[C@@H](c1ccccc1)N1C(=O)[C@H]2[C@H]3[C@H](O)C=CC(=O)[C@@H]3CC[C@H]2C1=O -0.319, CC(C)(C)N1C(=O)[C@H]2[C@H]3[C@H](O)[C@H](O)CC(=NO[C@@H]4O[C@H](CO)[C@@H](O)[C@H](O)[C@H]4O)[C@@H]3CC[C@H]2C1=O 0.0821, CCOC(=O)NN=C1C[C@@H](O)[C@@H](O)[C@@H]2[C@@H]3C(=O)N(C(C)(C)C)C(=O)[C@@H]3CC[C@@H]12 -0.495, COC(=O)[C@H](C)NC(=O)CCC1CC(OC(=O)NCCc2ccc(F)cc2)CC2(CCCC(COC(=O)NCCc3ccc(Cl)cc3)O2)O1 (stereo partly specified) 0.45, COc1ccccc1CN1C(=O)c2ccccc2[C@@H](C(=O)NCC(F)(F)F)[C@@H]1c1ccc(CO)cc1 0.512, C[C@H]1Cc2c(-c3ccccc3)nc3c(c2CO1)CN(CCOc1ccccc1)CC3 1.17, COCCCNC(=O)[C@@]1(CCS(=O)(=O)c2ccccc2)N=C(c2ccc(OCCCO)cc2)O[C@H]1c1ccccc1 0.0963, O=C1CCCC2OC12C(O)CCc1ccccc1 (stereo unspecified) -0.127, COC(=O)CC=C[C@H](C)[C@@H](OCc1ccccc1Br)C(C)C 0.274, CO[C@H]1COC(=O)[C@@H]2CCCN2C(=O)[C@@H](C)COC(=O)CC=C[C@@H]1C -0.725, CC(C)=CCCC(C)=CCON=C1[C@H]2CCn3c(=O)n(C)c(=O)n3[C@H]2[C@H](O)[C@@H]2O[C@H]12 -0.543, CN1C(=O)C2C=CC(C(O)C(c3ccccc3)c3ccccc3)N(NC(=O)OC(C)(C)C)C2C1=O (stereo unspecified) 0.791, CCOC(=O)CCN1C(=O)[C@H]2[C@H]3[C@H](O)[C@H](O)CC(=NNC(=O)OCc4ccc(OC)cc4)[C@@H]3CC[C@H]2C1=O -0.0242, CC(CCC(=O)OC[C@H]1O[C@H](C#Cc2ccccc2)C=C[C@@H]1Oc1ccc(C)cc1)=NO[C@@H](C)c1cn([C@H](CO)Cc2ccccc2)nn1 -0.786

Source: PubChem BioAssay
